Drawing on PubChem BioAssay (NCI), this text covers growth inhibition for 38 molecules.

Assay [1] is described as follows: NCI Yeast Anticancer Drug Screen. Data for the rad50 strain (AID 155).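 Also: 0% = growth of vehicle-only cultures of the same strain.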 To be noted: S. cerevisiae rad50 strain growth inhibition, active compounds read high; at 50.0 µM unless noted. The method, boiled down: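 Yeast carrying a defined DNA repair defect were exposed to test compounds, and growth was compared with vehicle-treated controls to give percent inhibition.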
Assay [2] can be described thus: NCI Yeast Anticancer Drug Screen. Data for the mec2-1 strain (AID 157). To be noted: S. cerevisiae mec2-1 strain, active compounds read high; at 50.0 µM unless noted. The method, boiled down:
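Vehicle-treated cultures served as reference for growth inhibition of compound-exposed mec2-1 yeast.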

The nature of assay [3]: NCI Yeast Anticancer Drug Screen. Data for the sgs1 mgt1 strain (AID 161).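 Also: 0% = growth of cultures given vehicle only.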 To be noted: S. cerevisiae sgs1 mgt1 strain, active compounds read high; at 50.0 µM unless noted. The method, boiled down:
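Genetically altered yeast, compound exposure, growth inhibition relative to vehicle.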

Assay [4] can be described thus: NCI Yeast Anticancer Drug Screen. Data for the cln2 rad14 strain (AID 165).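 Also: 0% = growth equal to vehicle treated cultures.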 Conditions: S. cerevisiae cln2 rad14 strain, active compounds read high; at 50.0 µM unless noted. The procedure, abridged: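 Each compound was tested on cln2 rad14 yeast. Inhibition of growth was calculated against vehicle-exposed controls.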
Assay [5] in a line: NCI Yeast Anticancer Drug Screen. Data for the bub3 strain (AID 167). To be noted: S. cerevisiae bub3 mutant strain, active compounds read high; at 50.0 µM unless noted. The method, boiled down:
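Compounds were applied to a genetically altered yeast strain carrying a cell-cycle control defect. Growth inhibition was scored against vehicle-treated controls.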

Assay [6] in a line: NCI Yeast Anticancer Drug Screen. Data for the mlh1 rad18 strain (AID 175). To be noted: S. cerevisiae mlh1 rad18 strain growth inhibition, active compounds read high; at 50.0 µM unless noted. The method, boiled down:
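Vehicle-treated cultures served as the reference for growth inhibition in a yeast strain carrying DNA damage repair alterations exposed to each compound.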

This is part of a sample that, as a whole, favours compounds with a hit. Of some 79,000 tested, about 15% had one in any assay. A number with no mark means an inactive call. Active and inactive are the calls of the source. Rule as the data show it: active = growth inhibition above about 70%; inactive = the rest.

Regarding `COc1cc(Cc2nccc3cc(OC)c(OC)cc23)c(C(C)=O)cc1OC`, the growth inhibition in assay [1] was 21.9%; in assay [2], -22.9%; in assay [3], 19.1%; in assay [4], 14.1%; in assay [5] it was 22%; in assay [6], 22.4%.
Regarding `COC(=O)C(CCC1(C)OCCO1)C(C)=O` (stereo not drawn), the growth inhibition in assay [1] is -10.4%; in assay [2] it was -0.85%; in assay [3] it was -9%; in assay [4] it was 7.65%; in assay [5], -1.55%; in assay [6] it was -13%.
For `CC1Sc2ccccc2-c2[nH]c3ccccc3c21` (stereo not drawn), the growth inhibition in assay [1] was 32.8%; in assay [2], 49%; in assay [3] it was 16%; in assay [4], 5%; in assay [5] it was 31.7%; in assay [6], 66.1%.
Consider `O=C1c2ccccc2C(=O)N1c1ccc(Cc2ccc(N3C(=O)c4ccccc4C3=O)cc2)cc1`, for which the growth inhibition in assay [1] was -11.7%; in assay [2], 10.1%; in assay [3], -2.6%; in assay [4] it was 42.9%; in assay [5], -0.2%; in assay [6], 14.7%.
On to `OCC1OC(n2cnc3c(/C=C(/O)c4ccccc4)ncnc32)C(O)C1O` (stereo not drawn), for which the growth inhibition is -32.6% in assay [1]; -27% in assay [2]; 0.35% in assay [3]; -13.5% in assay [4]; -27.1% in assay [5]; 5.35% in assay [6].
In the case of `CC1(C)C=C(C(c2cccc([N+](=O)[O-])c2)N2CCCCC2)C(=O)c2ccccc21` (stereo not drawn), the growth inhibition in assay [1] was -26.9%; in assay [2] it was -10.7%; in assay [3], -13.2%; in assay [4], -40.9%; in assay [5] it was -0.9%; in assay [6] it was -13.3%.
As for `O=C(O)Cc1ccc(-c2cn3c(n2)sc2ccccc23)cc1`, the growth inhibition is 58.1% in assay [1]; 22.3% in assay [2]; 0.05% in assay [3]; 5.45% in assay [4]; 24.8% in assay [5]; 16.4% in assay [6].
Take `O=C(c1ccccc1)C(Oc1ccccc1)c1ccccc1` (stereo not drawn): the growth inhibition is 39.5% in assay [1]; 19.2% in assay [2]; 37.8% in assay [3]; 36% in assay [4]; 6.9% in assay [5]; 60% in assay [6].
As to `COC(=O)c1ccccc1NC(=O)Nc1ncccn1`, the growth inhibition was -5.3% in assay [1]; 2.4% in assay [2]; -7.2% in assay [3]; -10.1% in assay [4]; -11.2% in assay [5]; -11.5% in assay [6].
For `C=C(NC(=O)C(c1ccccc1)c1ccccc1)C(=O)O`, the growth inhibition was 21.6% in assay [1]; 11.7% in assay [2]; -1.15% in assay [3]; -25.1% in assay [4]; -1.9% in assay [5]; 17.4% in assay [6].
Turning to `CNC(=O)N(CCCC(NC(C)=O)C(=O)NCc1ccccc1)Cc1ccccc1` (stereo not drawn), the growth inhibition was 16.1% in assay [1]; 3.4% in assay [2]; -7.95% in assay [3]; 17.6% in assay [4]; 8.5% in assay [5]; 18.9% in assay [6].
Turning to `C#CCN(N=O)C(=O)NCCCCC(NC(C)=O)C(=O)NCc1ccccc1` (stereo not drawn), the growth inhibition in assay [1] was 3.4%; in assay [2] it was -16.9%; in assay [3] it was -16.9%; in assay [4], 5%; in assay [5], -16.2%; in assay [6], -15.1%.
Consider `O=C(c1ccccc1)c1ccc(O)cc1`, for which the growth inhibition is 3.5% in assay [1]; 3.05% in assay [2]; 21.4% in assay [3]; 13.9% in assay [4]; -1.75% in assay [5]; 24.9% in assay [6].
Take `O=[N+]([O-])c1cccc(C2=NN(c3ccccc3)C3c4cc(Br)ccc4OCC23)c1` (stereo not drawn): the growth inhibition in assay [1] was -10.8%; in assay [2], -18.4%; in assay [3], -17.6%; in assay [4], 2.45%; in assay [5], 10.2%; in assay [6], -31.7%.
Consider `O=C(CSC(=S)N1CCOCC1)Nc1nc2c(s1)CCCC2`, for which the growth inhibition is -15.1% in assay [1]; -32% in assay [2]; -28.2% in assay [3]; 2.6% in assay [4]; -1.65% in assay [5]; -16.3% in assay [6].
Take `N#C/C(=C\c1ccccc1)c1cccc(F)c1`: the growth inhibition in assay [1] was 28.9%; in assay [2], 24.6%; in assay [3], 18.2%; in assay [4] it was -4.05%; in assay [5], 15.7%; in assay [6], 11.4%.
`CC1=C2CC(C)(C)CC(=O)C2(C)CCC1=O` (stereo not drawn): the growth inhibition was 4.2% in assay [1]; -6.55% in assay [2]; 11.9% in assay [3]; 25.6% in assay [4]; -2.85% in assay [5]; 27.8% in assay [6].
In the case of `N=c1ccccn1C(=O)C1=Cc2cc(Cl)cc(Cl)c2OC1`, the growth inhibition is -15.6% in assay [1]; 0.75% in assay [2]; -1.85% in assay [3]; -25.8% in assay [4]; 7.65% in assay [5]; -2.25% in assay [6].
As for `Cc1cccc2c(N3CCN(c4ccccc4)CC3)c3c(nc12)CCCCC3`, the growth inhibition in assay [1] is 11.4%; in assay [2] it was -22.7%; in assay [3] it was -12.3%; in assay [4], -3.05%; in assay [5] it was 3.2%; in assay [6] it was -2.7%.
On to `CN(N=O)C(=O)NCCCCCNC(=O)N(C)N=O`, for which the growth inhibition in assay [1] was 7.6%; in assay [2], 12.8%; in assay [3] it was 14.1%; in assay [4], -132%; in assay [5], 10.5%; in assay [6], -4.85%.
`O=S(=O)(CCCl)c1ccc(Br)cc1`: the growth inhibition is 51.6% in assay [1]; 44.6% in assay [2]; 56.7% in assay [3]; 18.8% in assay [4]; 39.4% in assay [5]; 57.5% in assay [6].
On to `O=C(O)c1cccc(-c2ccccc2)c1O.O=C(O)c1cccc(-c2ccccc2)c1O.[Cu]`, for which the growth inhibition in assay [1] was 41.2%; in assay [2] it was 39.5%; in assay [3], 21.6%; in assay [4] it was 2.6%; in assay [5], 33.9%; in assay [6], 32.4%.
Regarding `NC(COC(=O)NCCCl)C(=O)O` (stereo not drawn), the growth inhibition was 12.7% in assay [1]; -6.95% in assay [2]; -0.35% in assay [3]; -11.5% in assay [4]; 22.1% in assay [5]; 18.6% in assay [6].
As for `COc1cccc(C2c3cc4c(cc3OC(NNS(=O)(=O)c3ccc(C)cc3)C2C)OCO4)c1OC` (stereo not drawn), the growth inhibition was 3.75% in assay [1]; 4.55% in assay [2]; 10.3% in assay [3]; 8.05% in assay [4]; 36.9% in assay [5]; 18.2% in assay [6].
Turning to `C/C(=C\CNc1nc(Cl)nc2nc[nH]c12)CO`, the growth inhibition in assay [1] is -12.3%; in assay [2] it was -5.6%; in assay [3] it was -32.6%; in assay [4], 3.6%; in assay [5] it was -0.4%; in assay [6] it was -8.4%.
In the case of `O=C(O)Cn1c(=O)[nH]c(=O)c2[nH]cnc21`, the growth inhibition in assay [1] was 4.6%; in assay [2], -26.4%; in assay [3] it was -0.3%; in assay [4] it was 13.8%; in assay [5], -9.2%; in assay [6] it was -12%.
For `CCCc1ccc(C)c(CCC)c1O`, the growth inhibition was -5.95% in assay [1]; -10.9% in assay [2]; -5.1% in assay [3]; -17.3% in assay [4]; -4.05% in assay [5]; 4% in assay [6].
Turning to `CC(C)(C)[Si](C)(C)OCC1OC(n2cnc3c(=O)[nH]cnc32)CC1O` (stereo not drawn), the growth inhibition is 0.35% in assay [1]; 6.2% in assay [2]; 3.2% in assay [3]; 8% in assay [4]; 44% in assay [5]; -7.85% in assay [6].
For the molecule `CCC(C)(CC=C(C)C)c1ccncc1` (stereo not drawn), the growth inhibition in assay [1] was -6.7%; in assay [2] it was 1.95%; in assay [3] it was 3.1%; in assay [4], -16.8%; in assay [5] it was 9.6%; in assay [6] it was -9.6%.
In the case of `COC(=O)C(C)(C)C(C)=O`, the growth inhibition in assay [1] is -40%; in assay [2] it was -47.1%; in assay [3], -37.5%; in assay [4], 7.5%; in assay [5], -26.9%; in assay [6], -30.4%.
As to `O=C1OCC(c2ccccc2)=C1c1ccccc1`, the growth inhibition is 22.3% in assay [1]; -3% in assay [2]; 20.3% in assay [3]; -16% in assay [4]; 6.35% in assay [5]; 16.6% in assay [6].
As to `CN(C)c1ccc(C(=O)Cc2ccc3ccccc3n2)cc1`, the growth inhibition was 98.7% (active) in assay [1]; 99.2% (active) in assay [2]; 99.1% (active) in assay [3]; 98.2% (active) in assay [4]; 98.9% (active) in assay [5]; 98.9% (active) in assay [6].
In the case of `COC(=O)N1C=NC2C3(C)C(C)=C(C)C3(C)C21C` (stereo not drawn), the growth inhibition in assay [1] was 0.35%; in assay [2] it was -3.55%; in assay [3], -4.1%; in assay [4] it was -24.9%; in assay [5], -0.4%; in assay [6], -7.45%.
In the case of `CC(=O)Nc1cccc(N=Cc2ccc(N(CCOS(C)(=O)=O)CCOS(C)(=O)=O)cc2C)c1`, the growth inhibition in assay [1] was 73.8% (active); in assay [2], 70.5% (active); in assay [3] it was 40.4%; in assay [4] it was 22.9%; in assay [5], 13.8%; in assay [6] it was 93.2% (active).
On to `OCC12c3ccccc3C3c4ccccc4C1C32` (stereo not drawn), for which the growth inhibition in assay [1] is 10.2%; in assay [2], -17.4%; in assay [3], -4.05%; in assay [4] it was -31.1%; in assay [5] it was -18.9%; in assay [6], 0.95%.
Consider `CN(Cc1ccccc1Cl)C(=O)Nc1cccc(Cl)c1`, for which the growth inhibition was 61.5% in assay [1]; 78% (active) in assay [2]; 80.7% (active) in assay [3]; 80% (active) in assay [4]; 86.7% (active) in assay [5]; 90.2% (active) in assay [6].
Turning to `Cc1cnc(N)cn1` (tested in a mixture with another compound), the growth inhibition in assay [1] is -0.05%; in assay [2], -6%; in assay [3], 1.1%; in assay [4] it was -52.2%; in assay [5], 3.4%; in assay [6] it was 8.1%.
Consider `O=C1c2ccccc2C(=O)N1CCS(=O)(=O)O`, for which the growth inhibition in assay [1] was 8.65%; in assay [2], 18.1%; in assay [3] it was 14.2%; in assay [4], -7.55%; in assay [5], 10.2%; in assay [6], 9.9%.
